Source: PubChem BioAssay
DT40 TDP1 CPT: DT40-hTDP1 cell growth loss with CPT; chicken DT40 Tdp1-/-;hTDP1 cells + 20 nM CPT, ATP luminescence, 48 h; Potency, µM (doses to about 46.2 µM), usual class: inhibitors; hit rate 12% among 420,000; AID 686979; also: nearly all actives have a fitted effect of over 55% in size
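Chicken DT40 Tdp1-/- cells complemented with human TDP1, 400 cells/well, exposed to compounds plus 20 nM camptothecin for at least 48 h at 37 C; viability read as ATP content by CellTiter-Glo luminescence.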
HT1080NT lethal: kills 2HG-producing HT-1080-NT fibrosarcoma cells; HT-1080-NT fibrosarcoma viability, CellTiter-Glo ATP luminescence, 48 h; Potency, µM (series often up to 46.1 µM), usual class: cytotoxic; hit rate 1.6% among 360,000;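 also: NT is the 2HG producing partner of a matched IDH1 knockdown line; nearly all actives have a fitted effect of over 55% in size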
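HT-1080-NT fibrosarcoma cells (2HG-overproducing), 750 cells/well in RPMI with 5% FBS, dosed after 2 h and incubated 48 h at 37C. CellTiter-Glo luminescence normalized to DMSO and no-cell wells; concentration-response curves fitted and classed.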
DT40 TDP1 no CPT: qHTS for Inhibitors of human tyrosyl-DNA phosphodiesterase 1 (TDP1): qHTS in cells in absence of CPT; hit rate 15% among 420,000; DT40 Tdp1-/- hTDP1 cells, no CPT, ATP luminescence, 48 h; Potency, µM (highest dose often 46.2 µM), most hits filed as inhibitors; also: nearly all actives have a fitted effect of over 55% in size
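Growth kinetics read by CellTiter-Glo luminescence after ≥48 hr at 37 °C. Cells: DT40 Tdp1-/- stably carrying human TDP1, 400 per well, compound exposure in the absence of CPT (DMSO vehicle).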
HT1080 IDH1KD tx: toxicity to HT-1080 IDH1 knockdown cells (counter line); HT-1080 IDH1 knockdown viability, ATP luminescence, 48 h; Potency, µM (titrated, usually from 46.1 µM), actives largely listed as cytotoxic; hit rate 2% among 360,000; AID 686971
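Knockdown cells (IDH1KD HT-1080) received compounds 2 h after plating at 750 cells/well and were kept 48 h at 37 °C in 5% FBS RPMI. A CellTiter-Glo luminescence read gave % activity for curve fitting.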
IL1B secr inh: inhibitors of inflammasome signaling (IL-1 beta secretion) | THP-1 LPS/ATP IL-1B secretion, AlphaLISA, 16 h; hits give low values | activity change, % at 57.5 µM | hit rate 4.7% among 360,000 | AID 743279; in the data active = activity change below about -50%; inconclusive = mostly about -30% to -49%
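THP-1 cells pretreated 1 hr with compounds (up to 57.5 uM final), then stimulated with LPS (250 ng/mL final) plus ATP (1.25 mM final); secreted IL-1B measured by AlphaLISA after 16 hr, decreased signal indicating inhibition.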
Numbers stand for hits; i = inactive; ? = inconclusive; nt = no result given; [ ] = dose if it differs, or a comment. A selection: hits, their analogues and other compounds. The true share with any hit is near 19%. Unless noted, calls follow the shape of the dose curve; as a rule, active = well fitted curve in the direction sought with a large enough effect; inconclusive = small, poorly fitted or top-dose-only effect, or another doubt; inactive = no such curve, though single readings can be large; an effect the other way counts as inactive or inconclusive.

SMILES | DT40 TDP1 CPT | HT1080NT lethal | DT40 TDP1 no CPT | HT1080 IDH1KD tx | IL1B secr inh
Cc1cc(C(=O)CCl)c(C)n1-c1ccon1 | 2.3µM | i | 2.9µM | 21µM | -95
Clc1ccc(/C=N/Nc2nnc(Cl)c3ccccc23)cc1 | ? | i | ? | i | i
N/C(=N\OC(=O)c1ccc2ccccc2c1)c1ccccn1 | ? | ? | ? | ? | i
CCCNC(=O)C1(C)CCCN(C(=O)c2cc(C)nn2C(C)(C)C)C1 (stereo not given) | 12µM | i | ? | ? | i
Cc1nc2sc3c(c2c(=O)n1NC(=O)CCBr)CCCC3 | 18.4µM | i | 18.4µM | i | i
Cc1[nH]c2c(F)cccc2c1CC(=O)NCCN1Cc2ccccc2OC(C)C1 (stereo not given) | i[9.04 µM] | nt | i | nt | nt
CCOc1ccccc1CNC(=O)Cn1ccc2cc(S(=O)(=O)N3CCCCCC3)ccc21 | 8.2µM | i | 2.9µM | i | ?
OCC[C@@H]1C[C@H](O)[C@@H](O)[C@]2(OCc3cc(C(F)(F)F)ccc32)O1 | i | i | i | i | i
COCCn1c(COc2ccc(C)cc2)nc2ccccc21 | ? | i | ? | i | ?
O=C(N/N=C/c1cn(-c2ccccc2)nc1-c1ccc(F)cc1)c1ccc(Br)o1 | 20.6µM | i | 23.1µM | i | -55.9
COc1ccc(S(=O)(=O)n2c(C)nc3ccccc32)cc1C | i | i | i | i | i
CC1N(C)c2cc(NC(=O)c3cccs3)c(P(=O)(Nc3ccc([N+](=O)[O-])cc3)N3CCOCC3)cc2C1(C)C (stereo not given) | ? | i | 18µM | i | -58
O=C(OCC(=O)N1CCOCC1)c1cc(S(=O)(=O)N2CCOCC2)c(Cl)cc1Cl | i | i | i | i | -84
CCCc1sc(N/N=C/c2ccccn2)nc1-c1ccc(F)cc1 | 4.6µM | 2.8µM | 4.6µM | 3.2µM | -100
COc1ccc2sc(N(CCCN(C)C)C(=O)c3ccc(S(=O)(=O)N4CCCc5ccccc54)cc3)nc2c1 | ? | i | 16µM | i | -83
COc1ccc(C(=O)N2CCC3(CCN(Cc4ccccc4OC)CC3)CC2)cc1 | i | nt | i | nt | nt
COc1ccc(C)cc1NC(C)C(=O)c1c[nH]c2ccccc12 (stereo not given) | i | nt | ? | nt | nt
COc1ccc(N/N=C(\C=N\O)C(=O)c2ccc(OC)cc2)cc1 | 2.59µM | ? | 2.91µM | ? | i
CCCCCCCCc1nnc(NC(=O)c2ccco2)s1 | i | i | i | i[9.24 µM] | i
O=C(CSc1nnc(COc2cccc3cccnc23)o1)N1CCCC1 | i | i | i | i | i
COc1cc(OC)cc(C(=O)OCC(=O)Nc2cccc(S(=O)(=O)NC3=NCCCCC3)c2)c1 | ? | i | 21µM | i | i
Cc1noc(C)c1COc1ccc(C(=O)NCc2ccccn2)cc1 | i | i | i | i | i
COc1ccc(C2CC(c3ccccc3Cl)=NN2c2ccc(S(N)(=O)=O)cc2)cc1 (stereo not given) | ? | 18µM | ? | ? | ?
Cc1cc(C)cc(-n2c3nc4ccccc4nc3c3c(=O)n(Cc4ccco4)cnc32)c1 | 23µM | i | 12µM | i | i
CCn1c2ccccc2c2cc(NC(=O)CSc3nccc(=O)[nH]3)ccc21 | ? | i | ? | ? | i
SMILES | DT40 TDP1 CPT | HT1080NT lethal | DT40 TDP1 no CPT | HT1080 IDH1KD tx | IL1B secr inh
CCN(CC(=O)Nc1c(F)cccc1F)C(=O)CCCOc1ccccc1 | ? | i | i | i | i
Cc1ccc2[nH]c(=O)c(CN(CCCN3CCOCC3)Cc3nnnn3C3CCCC3)cc2c1 | ? | i | i | ? | i
O=C(NCCN1CCOCC1)c1cc(Cl)ccc1Cl | i | i | i | i | i
CCOC(=O)c1c(CN(C)C)n(C)c2c(O)c(N=NC(N)=O)c3ccc(Br)cc3c12 | ? | i | 15µM | ? | i
COc1cc(/C=N/NC(=S)Nc2cccc(C(=O)O)c2)cc(OC)c1OC | i | i | i | i | i
COc1ccc(Nc2nnc(SCC(=O)NC(=O)Nc3ccc4c(c3)OCCO4)s2)cc1 | ? | i | 16µM | i | i
CC(=O)C1=C(O)C(=Cc2ccccc2)OC1=O | i | i | ? | i | i
Cc1ccc(Nc2nc(/N=C/NO)n[nH]2)cc1C | i | i | i | i | i
Nc1cc(N)nc(SCc2nnnn2-c2ccc(Cl)cc2)n1 | i | i | ? | i | i
COc1cc([C@@H]2c3cc4c(cc3[C@@H](O[C@@H]3O[C@H]5CO[C@@H](C)O[C@@H]5[C@@H](O)[C@H]3O)[C@@H]3COC(=O)[C@@H]23)OCO4)cc(OC)c1O | ? | nt | 0.13µM | nt | nt
CCCC(O)(CCC)C(=O)NNc1ccc(C)cc1 | i | ? | i | ? | i
COC(=O)c1cc(S(=O)(=O)N2CCC(c3cc(OC)ccc3OC)C2)c[nH]1 (stereo not given) | 13µM | i | ? | i | i
COc1c(O)cccc1/C=N/NC(=O)Cn1ccnc1C | ? | i | 23µM | i | i
CCCNC(=O)N1C[C@H](O)COC[C@H]2O[C@@H](CC(=O)N[C@@H]3CCN(Cc4ccccc4)C3)CC[C@@H]21 | i | i | i | i | i
Cc1nn2c(-c3cccc(NC(=O)CN4CCOCC4)c3)nnc2c2ccccc12 | 29µM | i | 13µM | i | nt
O=C(NC1CCCCCC1)c1ccc(CS(=O)Cc2ccccc2Cl)o1 (stereo not given) | ? | i | ? | i | -54
C=CCn1c(Cc2ccccc2)nc2c(cnn2-c2ccccc2)c1=O | ? | ? | 23µM | ? | i
CCN(CC)CCSc1nc(O)c(-c2ccccc2)c(=O)n1-c1ccccc1 | i | i | i | i | i
Cn1cnc([N+](=O)[O-])c1Sc1nc(N)nc2c1ncn2Cc1ccccc1 | ? | i | ? | i | -101.0
COc1ccc(NC(=O)CN(C)C(=O)CCC2CCCC2)cc1 | i | i | i | i | i
CSc1ncccc1C(=O)OCC(=O)NC1CCC(C)CC1 (stereo not given) | i | i | i | i | i
Cc1cccc(Cc2cnc(N3C(=N)SC(C)C3=O)s2)c1 (stereo not given) | ? | i | 18.4µM | i | -84.4
Oc1c(Br)cc(Br)cc1CNc1cccc2cccnc12 | 16µM | i | ? | ? | i
CC1(C(=O)Nc2cccc(Oc3ccccc3)c2)CCN1Cc1cc2ccccc2o1 (stereo not given) | 23.1µM | i | ? | ? | i
CC(C)C(=O)Nc1ccc2c(c1)C(=O)N(CCC(=O)O)C2=O | i | i | 29µM | i | i
O=C(NC(=S)Nc1ccc(Cl)cn1)C(c1ccccc1)c1ccccc1 | ? | i | 23.1µM | i | i
O=C(CCSCCc1ccccn1)Nc1ccc(Cc2ccncc2)cc1 | i | i | i | i | i
Cc1ccc(S(=O)(=O)CCC(=O)Nc2ccc3c(c2)OCO3)cc1 | i | i | i | i | i
